# The list is not random: actives were taken first. Their share in the collection is about 2.4%.
# ABHD5-PLIN5 inh: inhibitors of human ABHD5-perilipin-5 interaction; inhibition, % at 4 µM; actives 0.78% (n = 360,000); Split G. princeps luciferase complementation, luminescence, 4 h; Q00G26+Q8WTS1;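 active = inhibition above the mean inhibition across every tested compound plus 3 SD, cut at about 22% in these data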;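 note: 0% = DMSO only wells and the 100% control is not disclosed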
# Target sequence (Q00G26 whole entry, looked up): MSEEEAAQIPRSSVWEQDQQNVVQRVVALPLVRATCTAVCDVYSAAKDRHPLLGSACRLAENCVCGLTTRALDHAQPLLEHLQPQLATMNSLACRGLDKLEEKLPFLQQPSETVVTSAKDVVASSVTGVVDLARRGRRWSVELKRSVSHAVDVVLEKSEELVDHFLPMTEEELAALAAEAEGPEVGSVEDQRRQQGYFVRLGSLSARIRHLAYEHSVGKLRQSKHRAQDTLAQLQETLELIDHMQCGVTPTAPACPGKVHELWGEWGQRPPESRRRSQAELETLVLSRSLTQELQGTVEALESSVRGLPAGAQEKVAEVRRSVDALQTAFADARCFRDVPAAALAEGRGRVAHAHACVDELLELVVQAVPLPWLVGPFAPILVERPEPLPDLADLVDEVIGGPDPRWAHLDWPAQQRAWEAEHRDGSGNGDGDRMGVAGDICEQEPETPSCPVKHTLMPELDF
# Target sequence (Q8WTS1 whole entry, looked up): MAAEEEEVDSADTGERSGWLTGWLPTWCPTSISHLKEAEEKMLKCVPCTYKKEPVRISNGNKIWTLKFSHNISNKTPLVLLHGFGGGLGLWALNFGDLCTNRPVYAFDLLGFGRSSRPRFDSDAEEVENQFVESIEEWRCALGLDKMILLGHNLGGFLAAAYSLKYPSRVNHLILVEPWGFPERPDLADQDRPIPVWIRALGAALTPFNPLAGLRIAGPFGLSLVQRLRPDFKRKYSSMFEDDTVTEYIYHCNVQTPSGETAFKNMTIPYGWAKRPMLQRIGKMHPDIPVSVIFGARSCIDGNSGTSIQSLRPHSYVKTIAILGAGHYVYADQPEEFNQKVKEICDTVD
# TLR4-MyD88 BLA: inhibitors of human TLR4-MyD88 binding | HeLa CL3-4 TLR4/MyD88 BLA complementation, FRET ratio | inhibition, % at 8.4 µM | actives 0.18% (n = 200,000); in the data active = inhibition above about 25%;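 note: 0% = vehicle and 100% = reference inhibitor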
# TLR9-MyD88 inh: TLR9-MyD88 interaction inhibition. Q9NR96+Q99836. inhibition, % at 4.98 µM. AID 504734. CHO BLA complementation TLR9-MyD88, CCF4 FRET ratio. actives 0.21% (n = 340,000);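 active = inhibition above the mean over all tested compounds plus 3 SD, cut at about 21% in these data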;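 note: 0% = DMSO only wells and 100% = clavulanate BLA inhibitor control wells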
# m5-HT2A agonist: agonists of mouse serotonin 5-HT2A receptor (HTR2A); P35363; CHO-K1 mHTR2A beta-arrestin complementation, luminescence; percent of 30 µM serotonin response; activation, % at 7.6 µM; actives 0.66% (n = 360,000);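 active = activation above a run cutoff, the mean activation of all tested compounds plus 3 SD, cut at about 14% in these data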;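 note: 0% = plate median of compound wells and 100% = 30 µM serotonin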
# CRFR2-BP antag: antagonists of CRF-binding protein/CRF-R2 receptor complex. actives 0.59% (n = 350,000). HEK293 CRF-R2/CRF-BP, CRF-induced calcium fluorescence. inhibition, % at 11.8 µM;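 active = inhibition of the ligand-induced calcium signal above about 50% at the single tested concentration, limit read from the data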
# NOD2-RIPK2 inh: inhibitors of human NOD2-RIPK2 interaction | inhibition, % at 4.98 µM | actives 0.38% (n = 360,000) | O43353 | CHO BLA complementation NOD2-RIPK2, CCF4 ratio; in the data active = inhibition above about 21%;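 note: 0% = vehicle only and 100% = reference blocker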
# OPRM1 ag: activates human mu opioid receptor in HTR2A counterscreen | AID 624380 | U2OS OPRM1 beta-arrestin PathHunter, luminescence; DMSO 0%, DAMGO 9.3 µM 100% | shares compounds with m5-HT2A agonist | activation, % at 9.3 µM | actives 5.3% (n = 2,300);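 active = mean activation above the mean of DMSO-only wells plus 3 SD, cut at about 0.5% in these data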
# HTR2A ag conf: mouse HTR2A agonism confirmed | shares compounds with m5-HT2A agonist | CHO-K1 PathHunter beta-arrestin recruitment, luminescence; DMSO 0%, 30 µM serotonin 100% | activation, % at 7.6 µM | actives 19% (n = 2,300) | AID 624381;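 active = mean activation across triplicates above the hit threshold derived in the original primary screen, cut at about 15% in these data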
# * hit, by the source's call; x = no result given.
SMILES,ABHD5-PLIN5 inh,TLR4-MyD88 BLA,TLR9-MyD88 inh,m5-HT2A agonist,CRFR2-BP antag,NOD2-RIPK2 inh,OPRM1 ag,HTR2A ag conf
COc1ncc(-c2ccc3c(c2)S(=O)(=O)c2cccc(C(=O)O)c2C3=O)cn1,-6,x,2,18*,2,-15,-1,-3
CCCCNS(=O)(=O)c1ccc(NS(=O)(=O)c2c(C)cc(C)cc2C)cc1,-18,9,2,18*,-60,-1,0,13
O=C(Nc1ccccc1Cl)c1ccccc1CC(O)(c1ccccc1)c1ccccc1,1,x,-6,21*,1,0,0,-4
Oc1ccc(C2CNCc3sccc32)cc1O (stereo not given),-6,x,-11,48*,-13,-9,0,151*
COc1cc(-c2c(CCO)sc3ccccc23)cc(OC)c1OC,11,x,x,-2,x,1,x,x
COCCNc1nc(-c2cc(-c3ccc(Cl)cc3)on2)cc(C(C)C)n1,-1,x,4,16*,-7,-8,-1,-3
Cc1csc2c(N3CCN(C(=S)Nc4ccc(F)cc4F)CC3)ncnc12,-11,x,-7,34*,0,-8,-1,5
CCc1ccc2c(F)cccc2n1,-3,x,x,-2,x,-7,x,x
OC(CN1CCNCC1)Cn1c2ccccc2c2ccccc21 (stereo not given),5,x,-3,18*,-3,2,-1,6
CC(C)c1cc(-c2cc(-c3ccc(Cl)cc3)on2)nc(NCC2CC2)n1,-1,x,-6,-3,3,-14,x,x
CCc1ccc(/C=C/C(=O)c2ccc(N3CCOCC3)cc2)cc1,6,6,9,-4,0,-8,x,x
COc1ccc(CC2(CO)CCN(C(C)COc3ccccc3)CC2)cc1 (stereo not given),3,4,-14,20*,-36,-6,0,85*
COc1ccccc1C(=O)NC(=O)COC(=O)c1ccc([N+](=O)[O-])cc1,3,x,0,18*,7,-6,0,5
COc1ccc(/C=C/C(=O)c2ccccc2)c(OC)c1,1,2,3,0,12,-6,x,x
Cc1cc(C)c(OCCCNCc2ccccc2)c(Br)c1,6,x,-10,20*,-11,-9,0,4
O=C(c1cccc(C(=O)N(c2ccccn2)C2CCCCC2)c1)N(c1ccccn1)C1CCCCC1,-4,16,8,30*,-5,-7,0,53*
COc1cc(-c2ccc3sc(-c4ccsc4)c(C#CCO)c3c2)cc(OC)c1OC,-2,x,7,18*,-3,2,0,3
O=C(c1cc(-c2ccc(F)cc2)nc2ccccc12)N1CCC1,-6,x,-1,-5,-16,-8,x,x
O=C(Nc1oc2ccccc2c(=O)c1-c1ccc2c(c1)OCO2)c1ccco1,11,x,-13,14*,-3,-7,-1,-4
CCOC(=O)C1=C(CC)Nc2ccccc2N/C1=N\S(=O)(=O)c1ccccc1F,-3,x,0,-2,1,2,x,x
CCOC(=O)c1ccc(NC(=O)CCS(=O)(=O)Cc2ccccc2)cc1,-3,x,-4,15*,9,-1,0,13
COc1ccc(C2C(C(=O)c3ccco3)=C(O)C(=O)N2CC2CCCO2)c(OC)c1 (stereo not given),-14,x,-13,-2,-12,-6,x,x
C=C(C)c1cccc(C(C)(C)NC(=O)Nc2nncs2)c1,-4,x,13,-4,-25,-2,x,x
C=C(C)c1cccc(C(C)(C)NC(=O)Nc2cc(C)ccn2)c1,-6,-5,-1,35*,3,4,0,30*

# Screening results from PubChem BioAssay.
